These results are taken from PubChem BioAssay AID1224921 (Broad Institute, 2016).

Molecules are shown by their SMILES. About 350 (25%) of roughly 1,400 compounds were called active. About 2% were inconclusive and are not listed. No rule for the calls is given here. A selection follows. Entries with a potency or affinity are not part of this list.

The assay is described as follows: inhibitors of Clostridioides difficile proliferation – 4-point retest, confirmation (AID 1224921).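 Also: plate controls were DMSO wells for no effect and levofloxacin 16 µg/mL wells for full effect.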 The following applies: Clostridioides difficile clinical isolate growth, OD600, 24 h, stronger effect = lower value; at 30 µM unless noted.
For the compound `COc1ccccc1S(=O)(=O)N(C)C[C@H]1Oc2cc(C#CCC(C)C)ccc2S(=O)(=O)N([C@@H](C)CO)C[C@@H]1C`, the max activity is 10.5% (inactive).
In the case of `C[C@H]1CN([C@@H](C)CO)S(=O)(=O)c2ccc(Br)cc2O[C@@H]1CN(C)Cc1cccc(F)c1` it was 41.5% (inactive); in that of `C[C@H]1CN([C@@H](C)CO)C(=O)c2c(c3ccccc3n2C)-c2ccccc2CO[C@H]1CN(C)S(=O)(=O)CC(F)(F)F`, 14.7% (inactive).
On to `CCCC(=O)Nc1ccc2c(c1)OC[C@H](C)N(Cc1ccncc1)C[C@@H](C)[C@H](OC)CN(C)C2=O`, for which the max activity was 14.3% (inactive).
With `CCCN1C[C@@H](C)[C@@H](OC)CN(C)C(=O)c2cc(NC(=O)CC)ccc2OC[C@H]1C`, the max activity is -7.79% [at 0.5 µM] (inactive).
In the case of `CO[C@@H]1CN(C)C(=O)c2cc(NS(=O)(=O)c3cccc(F)c3)ccc2OC[C@@H](C)N(Cc2cc(F)ccc2F)C[C@@H]1C` it was 14.2% (inactive).
Next, `NC(=O)[C@@H]1[C@H]2C(=O)O[C@H](c3ccccc3)[C@H](c3ccccc3)N2[C@H](c2ccc(O)cc2)[C@@]12C(=O)Nc1ccc(C#CC3=CCCCC3)cc12`: 21.8% (inactive); `CCCN1C[C@H](C)[C@@H](OC)CN(C)C(=O)c2ccc(NC(=O)Nc3c(C)noc3C)cc2OC[C@@H]1C`: 29.7% (inactive); `C[C@@H]1CN([C@@H](C)CO)C(=O)c2ccccc2-c2ccccc2CO[C@H]1CN(C)C(=O)c1ccc(F)cc1`: -6.68% [at 8 µM] (inactive).
In the case of `C[C@@H]1CN([C@@H](C)CO)C(=O)Cc2cc(NC(=O)c3ccncc3)ccc2O[C@@H]1CN(C)Cc1ccc(-c2ccccc2)cc1` it was 41.4% (inactive).
As to `N#C[C@H]1[C@@H](c2ccc(C#CC3CCCCC3)cc2)[C@@H](CO)N1C(=O)Cc1ccccn1`, the max activity is 24.3% [at 0.5 µM] (inactive).
With `C[C@H](CO)N1C[C@H](C)[C@@H](CN(C)Cc2ccccc2)Oc2ccc(NS(C)(=O)=O)cc2CC1=O`, the max activity was 28% [at 35 µM] (inactive).
In the case of `CO[C@@H]1CN(C)C(=O)c2ccc(NC(=O)c3ccc(F)cc3)cc2OC[C@@H](C)N(C(=O)c2ccc(F)cc2)C[C@@H]1C` it was -7.95% [at 0.5 µM] (inactive); in that of `C[C@@H](NC(=O)C[C@H]1C=C[C@H](NC(=O)C2CCC2)[C@@H](CO)O1)c1ccccc1`, -13.6% [at 0.5 µM] (inactive); in that of `CCC(=O)N1C[C@H](C)[C@H](OC)CN(C)C(=O)c2cc(NS(=O)(=O)CC)ccc2OC[C@H]1C`, -9.49% [at 1.95 µM] (inactive).
In the case of `C[C@H]1CN([C@@H](C)CO)S(=O)(=O)c2ccc(C#CC3CC3)cc2O[C@@H]1CN(C)Cc1ccncc1` it was 47% (inactive).
Next, `C[C@@H]1CN([C@@H](C)CO)C(=O)c2c(c3ccccc3n2C)-c2ccccc2CO[C@@H]1CN(C)Cc1cccc(C(=O)O)c1`: -12.2% [at 8 µM] (inactive); `Cc1ccc(F)cc1S(=O)(=O)N[C@H]1CCN(Cc2ccc(OC(C)C)cc2)C1`: 21.6% (inactive); `COc1ccc(CN(C)C[C@H]2Oc3c(NC(=O)Nc4ccc(C(F)(F)F)cc4)cccc3C(=O)N([C@@H](C)CO)C[C@@H]2C)cc1`: 32.3% [at 8 µM] (inactive).
Take `COc1ccc(CN(C)C[C@@H]2Oc3c(NC(=O)Nc4ccc(C(F)(F)F)cc4)cccc3C(=O)N([C@@H](C)CO)C[C@H]2C)cc1`: the max activity was 38% (inactive).
Consider `COc1cccc(S(=O)(=O)N[C@@H]2CC[C@H](CCN)O[C@@H]2CO)c1`, for which the max activity was -11.8% [at 1.95 µM] (inactive).
As for `CNC[C@@H]1Oc2cc(C#CCC3CCCC3)ccc2S(=O)(=O)N([C@H](C)CO)C[C@H]1C`, the max activity is 18.8% [at 8 µM] (inactive).
In the case of `CCS(=O)(=O)Nc1ccc2c(c1)C(=O)N(C)C[C@H](OC)[C@H](C)CN(C)[C@H](C)CO2` it was -7.51% [at 1.95 µM] (inactive); in that of `CCCC#Cc1ccc2c(c1)O[C@H](CN(C)Cc1ccncc1)[C@@H](C)CN([C@@H](C)CO)S2(=O)=O`, 18.4% (inactive).
Take `CO[C@@H]1CN(C)C(=O)c2ccc(NC(=O)C3CCC3)cc2OC[C@@H](C)N(S(=O)(=O)c2ccc(Cl)cc2)C[C@H]1C`: the max activity is -9.7% [at 2.1 µM] (inactive).
In the case of `C[C@H](CO)N1C[C@H](C)[C@@H](CN(C)C(=O)Nc2ccc3c(c2)OCO3)Oc2cc(C#Cc3cccnc3)ccc2S1(=O)=O` it was -15.3% [at 8 µM] (inactive); in that of `O=C(N[C@H]1CC[C@@H](CCNS(=O)(=O)Cc2ccccc2)O[C@@H]1CO)c1ccc2c(c1)OCO2`, 16.7% (inactive).
Next, `CN(C)C(=O)C[C@@H]1CC[C@H](NC(=O)c2ccc(F)cc2)[C@H](CO)O1`: -7.24% [at 1.95 µM] (inactive); `C[C@@H](NC(=O)C[C@@H]1C=C[C@@H](NC(=O)C2CCC2)[C@H](CO)O1)c1ccccc1`: -14.9% (inactive); `COc1ccc(C(=O)Nc2ccc3c(c2)OC[C@@H](C)N(C(=O)C2CC2)C[C@@H](C)[C@H](OC)CN(C)C3=O)cc1`: 3.99% [at 35 µM] (inactive).
For the compound `CO[C@H]1CN(C)C(=O)c2ccc(NC(=O)c3ccccc3F)cc2OC[C@H](C)N(CC2CC2)C[C@H]1C`, the max activity was -14.6% [at 1.95 µM] (inactive).
Next, `C[C@@H]1CN([C@@H](C)CO)C(=O)Cc2cc(NS(C)(=O)=O)ccc2O[C@@H]1CN(C)Cc1ccc(-c2ccccc2)cc1`: 21.7% (inactive).
Next, `CNC[C@@H]1Oc2cc(-c3ccccc3F)ccc2S(=O)(=O)N([C@H](C)CO)C[C@H]1C`: 24.6% (inactive); `O=C(Cc1ccncc1)NCC[C@@H]1CC[C@H](NC(=O)C2CCC2)[C@@H](CO)O1`: -11.9% [at 0.5 µM] (inactive).
Next, `CN(C)C(=O)C[C@@H]1CC[C@H](NC(=O)c2ccc(F)cc2)[C@@H](CO)O1`: 5.78% [at 8 µM] (inactive); `O=C(Cc1ccncc1)NCC[C@H]1CC[C@H](NC(=O)C2CCC2)[C@@H](CO)O1`: -8.1% [at 35 µM] (inactive).
For `O=C(Cc1ccncc1)NCC[C@H]1CC[C@H](NC(=O)C2CCC2)[C@H](CO)O1`, the max activity was -8.69% [at 1.95 µM] (inactive).
`COc1ccc(-c2ccc3c(c2)O[C@H](CN(C)Cc2cccnc2)[C@@H](C)CN([C@H](C)CO)S3(=O)=O)cc1`: the max activity is 25.8% (inactive).
